SMILES strings stand for the structures.

For experiment [1], the target named is T1, Aspartate--tRNA(Asp/Asn) ligase (Mycobacterium tuberculosis (strain ATCC 25618 / H37Rv)) (UniProt P9WFW3). Note: in the data most compounds retested in dose-response had high values.
T1 sequence (whole entry): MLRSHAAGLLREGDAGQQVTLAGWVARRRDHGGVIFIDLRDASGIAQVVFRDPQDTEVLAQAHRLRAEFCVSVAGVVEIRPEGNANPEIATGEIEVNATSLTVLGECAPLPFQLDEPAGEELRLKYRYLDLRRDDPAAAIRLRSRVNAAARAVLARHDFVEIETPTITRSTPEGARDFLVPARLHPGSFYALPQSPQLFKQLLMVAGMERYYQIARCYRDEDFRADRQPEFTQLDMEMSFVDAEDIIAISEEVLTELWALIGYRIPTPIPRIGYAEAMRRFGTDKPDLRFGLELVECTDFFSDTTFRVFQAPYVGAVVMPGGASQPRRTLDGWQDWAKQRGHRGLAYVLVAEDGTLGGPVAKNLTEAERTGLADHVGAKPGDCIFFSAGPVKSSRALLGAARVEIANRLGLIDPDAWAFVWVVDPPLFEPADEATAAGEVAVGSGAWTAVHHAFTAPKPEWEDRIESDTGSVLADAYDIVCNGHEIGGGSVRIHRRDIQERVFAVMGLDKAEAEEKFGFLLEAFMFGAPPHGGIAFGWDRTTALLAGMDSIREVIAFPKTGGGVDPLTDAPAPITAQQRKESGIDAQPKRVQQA
Briefly: Assay for Asp RNA synthetase-1 from Mycobacterium tuberculosis. The class given is functional. More on the design: scale not given: direction of the effect not stated beside the values. Particulars: 30 µM.

The target of experiment [2] is Shiga toxin 2 (Escherichia coli O157:H7) (UniProt P09385+P09386). Briefly: E. coli 0.157:H7 Shiga Toxin SOP - stx2 screening assay. Particulars: 30 µM. Also noted: scale not given: direction of the effect not stated beside the values. Type of experiment: functional.

For the compound `COCc1nc2cc(NCc3ccc(C)o3)ccc2o1`, the figures for the Percent Effect in experiment [1] and in experiment [2] were 25.1% and -21.1%, respectively.

For the compound `COCc1cncc2c1CCN(C(=O)c1ccc(C)o1)C2`, the values for the Percent Effect in experiment [1] and in experiment [2] were 8.15% and -6.15%, respectively.

`CCOCC1CN(Cc2cccc(C#N)c2)Cc2nccn2C1` (configuration not stated): the Percent Effect was -2.92% in experiment [1] and -10.3% in experiment [2].

As to `Cc1cc(-c2nn(C)c(Cl)c2CN2CCOCC2CC(=O)O)no1` (configuration not stated), the figures for the Percent Effect in experiment [1] and in experiment [2] were -2.48% and 19.9%, respectively.

Consider `COc1ccnc(N2CCN(C(=O)Cc3ccc(C#N)cc3)CC2)n1`, for which the values for the Percent Effect in experiment [1] and in experiment [2] were 4.99% and 8.53%, respectively.

As to `NC(=O)c1cc(C2CCCN(CCOCC(F)(F)F)C2)n[nH]1` (configuration not stated), the Percent Effect in experiment [1] was -1.37%; in experiment [2], -3.62%.

In the case of `CC(C)OCCN1CCC(N2CCN(C)C2=O)CC1`, the Percent Effect was 0.182% in experiment [1] and -16.8% in experiment [2].

Turning to `O=C(c1cc(C2CC2)[nH]n1)N1CCN(Cc2ccsc2)CC1`, the values for the Percent Effect in experiment [1] and in experiment [2] were -6.85% and -27.3%, respectively.

On to `Cc1nc(NCc2cccnc2)c2c(n1)c(C)nn2C`, for which the Percent Effect in experiment [1] was 10.4%; in experiment [2], -31.1%.

For the compound `Cn1ccnc1CN1CC[C@@H](NS(C)(=O)=O)[C@@H]1Cc1cccnc1`, the Percent Effect in experiment [1] is -0.168%; in experiment [2] it was -4.31%.

In the case of `COc1ccc(CS(=O)(=O)CC(=O)NCC2CC2)cc1F`, the Percent Effect in experiment [1] was 3.98%; in experiment [2], -12.5%.

`Cc1cnn(CC2CCCN2C(=O)c2cc3ccccc3[nH]c2=O)c1` (configuration not stated): the Percent Effect was -1.15% in experiment [1] and 22.9% in experiment [2].

With `CCOc1ncccc1NC(=O)N1CCc2ccccc2C1`, the results for the Percent Effect in experiment [1] and in experiment [2] were 19.1% and 3.47%, respectively.

On to `NC(=O)CCOc1nc(-c2ccccc2Cl)no1`, for which the figures for the Percent Effect in experiment [1] and in experiment [2] were -4.51% and -35.8%, respectively.

For `O=C(Nc1ccnc(OC2CCOC2)c1)c1cc(F)ccc1F` (configuration not stated), the Percent Effect in experiment [1] is -4.18%; in experiment [2], -63.1%.

With `CCOc1ccnc(N2CCN(C(=O)c3cccc(C#N)c3)CC2)n1`, the Percent Effect is -3.26% in experiment [1] and 40.5% in experiment [2].

Take `O=C(Cc1ccc2c(c1)OCCO2)NCCc1nnc2n1CCC2`: the Percent Effect was 6.11% in experiment [1] and 15.8% in experiment [2].

`COCCN1CCC(CN(CC2CCCO2)C(=O)CCNC(C)=O)CC1` (configuration not stated): the Percent Effect in experiment [1] was -0.167%; in experiment [2], -3.65%.

As to `Cc1nc(N2CCN(C(=O)c3ccc(O)cc3)CC2)c2cnn(C)c2n1`, the Percent Effect was -1.05% in experiment [1] and 3.77% in experiment [2].

For the compound `CCn1cc(CN(C)S(=O)(=O)c2cc(Cl)ccc2Cl)cn1`, the Percent Effect in experiment [1] is -5.08%; in experiment [2] it was -51.4%.

Take `CC(C)NC(=O)[C@H]1C[C@@H]2[C@@H](C1)OCCN2Cc1cnn(C)c1`: the Percent Effect was 2.71% in experiment [1] and -17.8% in experiment [2].

In the case of `CC(NC(=O)NCC1(c2ccccc2)CCC1)c1nncn1C` (configuration not stated), the Percent Effect was found to be 0.759% in experiment [1] and 14.9% in experiment [2].

In the case of `O=S(=O)(c1cccs1)N1CCCn2cnc(CN3CCCC3)c2C1`, the results for the Percent Effect in experiment [1] and in experiment [2] were 6.2% and -4.47%, respectively.

`Cc1c(C(=O)NC(CN2CCCC2=O)c2ccccc2)cnn1C` (configuration not stated): the Percent Effect was -1.08% in experiment [1] and 34% in experiment [2].

For the compound `COc1ccc(Cl)cc1NCC(=O)NCCNc1cnccn1`, the Percent Effect is -0.88% in experiment [1] and 25.1% in experiment [2].

For the compound `CCC1c2ccsc2CCN1C(=O)NCc1ccccn1` (configuration not stated), the Percent Effect is -0.144% in experiment [1] and -4.32% in experiment [2].

For the compound `CCC(CC)c1cc(C(=O)N2CCCC(n3cncn3)C2)on1` (configuration not stated), the figures for the Percent Effect in experiment [1] and in experiment [2] were -5.51% and -2.33%, respectively.

For `CC(NC(=O)N1CCC(OCc2ccccc2)CC1)c1nncn1C` (configuration not stated), the Percent Effect in experiment [1] is -3.22%; in experiment [2], 3.46%.

Consider `Cc1cc(C)c(CNC(=O)N2CCN(c3cnccn3)CC2)c(=O)[nH]1`, for which the results for the Percent Effect in experiment [1] and in experiment [2] were -0.167% and 9.86%, respectively.

Regarding `CNc1nc(C2CCCN2C(C)=O)nc2c1CCN(CC1CC1)C2` (configuration not stated), the Percent Effect in experiment [1] was 1.43%; in experiment [2] it was -7.13%.

Regarding `Cc1csc(CNC(=O)N(C)Cc2cnn(C)c2)n1`, the Percent Effect in experiment [1] is 1.54%; in experiment [2], -1.35%.

On to `O=C(c1ccco1)N1CCCC(c2cc(C(F)F)n3ncnc3n2)C1` (configuration not stated), for which the Percent Effect was -0.849% in experiment [1] and -7.72% in experiment [2].

As for `Cc1ccoc1-c1nnc(CN2CCn3c(nnc3C3CC3)C2)o1`, the Percent Effect in experiment [1] was -2.98%; in experiment [2], -36.6%.

As to `Cn1ccnc1CN1CCN(c2ccc(C#N)cn2)CC1`, the Percent Effect in experiment [1] was 1.72%; in experiment [2], -34.8%.

Take `CC(=O)N1CCN(C(=O)c2cc(-n3cnnn3)ccc2Cl)CC1`: the Percent Effect in experiment [1] is -1.41%; in experiment [2], -21.8%.

As to `N#Cc1cccnc1NCCNC(=O)N1CCCSCC1`, the Percent Effect was 0.546% in experiment [1] and 12.8% in experiment [2].

On to `CC(CNC(=O)Nc1cn[nH]c1)N1CCc2ccccc2C1` (configuration not stated), for which the Percent Effect in experiment [1] was -0.721%; in experiment [2] it was 21.5%.

`COc1ccc(CN(C)C(=O)CCc2c(C)nc(C)[nH]c2=O)cc1OC`: the Percent Effect in experiment [1] was -5.24%; in experiment [2], -6.32%.

Take `CN(Cc1ccco1)[C@@H]1CN(C(=O)c2ccnnc2)C[C@@H]2CCCO[C@@H]21`: the figures for the Percent Effect in experiment [1] and in experiment [2] were -5.22% and -5.91%, respectively.

Regarding `CCN1CCN(Cc2ccnc(-c3cccnc3)n2)CC1`, the results for the Percent Effect in experiment [1] and in experiment [2] were -0.64% and -13.1%, respectively.

For the compound `Cc1ccc(CCN2CCC(N(C)Cc3noc(C4CC4)n3)C2)cc1` (configuration not stated), the figures for the Percent Effect in experiment [1] and in experiment [2] were -2.9% and -69.9%, respectively.

`Cc1cc(N2CCN(CC(=O)N(C)C)CC2)nc(-c2ccncc2)n1`: the Percent Effect is -3.92% in experiment [1] and -5.53% in experiment [2].

As to `COc1cc(C2CC(=O)Oc3cc(C)[nH]c(=O)c32)ccc1OC(F)F` (configuration not stated), the Percent Effect in experiment [1] was -4.59%; in experiment [2], -43.6%.

As for `Cc1[nH]nc(CCC(=O)N2CCCC(OCc3cccnc3)C2)c1C` (configuration not stated), the Percent Effect is -6.25% in experiment [1] and 20% in experiment [2].

With `CCc1nc2n(n1)CC(Nc1cc(C)nc3ncnn13)CC2` (configuration not stated), the Percent Effect in experiment [1] was -4.28%; in experiment [2], 2.96%.

On to `CCCNC(=O)CNc1cc(C(=O)N2CCSCC2)ccc1C`, for which the figures for the Percent Effect in experiment [1] and in experiment [2] were -2.64% and -9.17%, respectively.

As to `CN1CCCC1c1cccc(Cc2ccccc2F)n1` (configuration not stated), the Percent Effect is -0.581% in experiment [1] and 1.7% in experiment [2].

Consider `CCc1csc(C2CCCN(C(=O)c3cnn(CC)c3)C2)n1` (configuration not stated), for which the values for the Percent Effect in experiment [1] and in experiment [2] were 0.0599% and -7.95%, respectively.

For the compound `COc1ccc(-c2noc(CNC(C)Cn3cccn3)n2)c(OC)c1` (configuration not stated), the Percent Effect in experiment [1] was -1.71%; in experiment [2], -8.56%.

Regarding `O=C(N1CCCC1)N1CCc2ncnc(C3CCOC3)c2CC1` (configuration not stated), the Percent Effect in experiment [1] was -0.956%; in experiment [2], -10.8%.

As for `CSc1ccc(-c2nc(CN3CCC(NC(C)=O)C3)c(C)o2)cc1` (configuration not stated), the Percent Effect was 2.73% in experiment [1] and -5.95% in experiment [2].

The values are drawn from ChEMBL document CHEMBL3988442, “University of Dundee, Small-Polar-MMV Screening Library” (2021).
